MITF primary – MITF inhibitors, primary screen, biochemical, AlphaScreen, human | Microphthalmia-associated transcription factor (Homo sapiens), O75030 | AlphaScreen MITF homodimerization, bead proximity signal | inhibition, % at 2.6 µM | hit rate 0.91% among 650,000; in the data active = inhibition above about 50%;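 also: 0% = vehicle wells with protein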
GPR151 activ – activators of human GPR151, primary screen, cell-based, PathHunter beta-arrestin, luminescence; PathHunter beta-arrestin GPR151 cells; AID 1508602, 2020; G-protein coupled receptor 151 (Homo sapiens), Q8TDV0; hit rate 1% among 650,000; activation, % at 11.2 µM; in the data active = activation above about 4.9%;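 also: 0% = median of compound wells and 100% = cells with positive control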
FBW7 activator – FBW7 E3 ligase activators, primary screen, biochemical, AlphaScreen, human. AlphaScreen FBW7–phospho-cyclin E peptide binding, activator screen. normalized activity (activation), % at 26.1 µM. F-box/WD repeat-containing protein 7 (Homo sapiens), Q969H0. AID 1259310, 2017. hit rate 0.13% among 650,000; in the data active = normalized activity above about 1.9%;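 also: purified mutant Fbw7 with reduced substrate affinity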
TEAD-YAP inh – TEAD-YAP interaction inhibition, primary screen, TEAD-YAP interaction inhibitor project, luminescence, HEK-TIYL cells. AID 1259422, 2018. hit rate 1.4% among 640,000. inhibition, % at 9.12 µM. TEAD-Gal4/YAP UAS-luciferase luminescence; in the data active = inhibition above about 32%;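 also: 0% = median of test compound wells and 100% = reference inhibitor wells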
GPR151 conf act – GPR151 activators, triplicate retest, confirmation, cell-based, PathHunter beta-arrestin, luminescence; shares compounds with GPR151 activ; GPR151 PathHunter beta-arrestin cells, 90 min; % of EA-reagent control over plate median; activation, % at 11.2 µM; 6,700 tested, under 10 active; AID 1508609, 2020;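 active = mean percent activation across replicates above the confirmation screen cutoff of 4.91%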
GPR119 counter – GPR119 activators in beta-arrestin cells, counter-screen for GPR151 activator project, cell-based, PathHunter beta-arrestin, luminescence, triplicate; shares compounds with GPR151 activ; 90 min; 0 = compound-well median, 100 = enzyme-acceptor control; activation, % at 11.2 µM; hit rate 0.3% among 6,700; AID 1508611, 2020;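 active = mean percent activation in the counterscreen above 29.09%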;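 also: counterscreen on off-target GPR119 to flag nonselective hits from the GPR151 activator screen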
Target sequence (Q8TDV5 whole entry, looked up): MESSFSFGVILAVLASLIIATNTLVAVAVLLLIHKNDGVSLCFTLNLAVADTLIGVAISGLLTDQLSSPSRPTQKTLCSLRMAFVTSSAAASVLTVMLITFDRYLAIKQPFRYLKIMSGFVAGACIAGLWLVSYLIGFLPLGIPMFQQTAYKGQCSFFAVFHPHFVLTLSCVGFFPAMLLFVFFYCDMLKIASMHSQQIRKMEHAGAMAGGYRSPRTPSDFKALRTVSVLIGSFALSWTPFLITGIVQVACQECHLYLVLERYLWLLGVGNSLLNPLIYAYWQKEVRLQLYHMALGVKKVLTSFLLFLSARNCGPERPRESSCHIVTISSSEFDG
The depositor's hits bear a star; . = no result given. In the library only some 3.5% were active in any assay of this set; here they are far more common.

SMILES	MITF primary	GPR151 activ	FBW7 activator	TEAD-YAP inh	GPR151 conf act	GPR119 counter
O=C(Cc1ccc2c(c1)CCCC2)Nc1nccs1	11	-1	0	-8	.	.
Cc1cc(-c2ccccc2)nc(N2CCC(C(=O)NCc3cccs3)CC2)n1	-16	10*	0	-7	0	13
C=CCn1c(=C(C#N)C#N)s/c(=C\c2cccc(Br)c2)c1=O	-4	2	0	-1	.	.
Cc1cc2c(cc1C)N(C(=O)c1ccccc1)C(C)(C)c1ssc(=S)c1-2	44	-1	-1	-3	.	.
Cc1csc2n1c(C(=O)c1ccccc1)c(C)[n+]2-c1ccccc1	3	0	0	13	.	.
CC1=NN(c2ccccc2)C(=O)C1C(c1ccc([N+](=O)[O-])cc1)C(C#N)C#N (centres undefined)	5	0	-1	0	.	.
CCCOc1ccc(C2=CSC3=NS(=O)(=O)CCN23)cc1	6	-1	1	-12	.	.
OCC1CCCN1c1nccc(NC2CC2)n1 (centres undefined)	20	-1	0	-6	.	.
COc1cc(NC(=O)c2cc(Br)ccc2Cl)ccc1N1CCCC1=O	10	5.0*	0	9	1	8
Nc1ccc(Oc2ccc3ccccc3c2Cl)c(Cl)c1	10	2	1	-9	.	.
COCCn1c(-c2ccc(Cl)cc2)nn(CN2CCN(c3ccccn3)CC2)c1=S	-6	-1	0	-1	.	.
O=C(/C=C/c1ccccc1)N1CCN(C2=NN=C(c3ccccc3)CS2)CC1	1	6.2*	0	-21	-1	-5
CCC(C)N1C(=O)/C(=C\c2ccco2)SC1=S (centres undefined)	-2	8.1*	0	2	0	2
N#CC1=C(N)OC(c2ccccc2)=C(n2cnc([N+](=O)[O-])n2)C1c1ccccc1 (centres undefined)	-7	2	0	3	.	.
O=C1/C(=C/c2cccnc2)CCCC/C1=C\c1cccnc1	13	-4	1	-2	.	.
C/C(=N\NC(=O)CCc1ccccc1)c1ccncc1	-14	7.2*	0	-10	0	1
CSc1ccc(S(=O)(=O)N(CC(=O)O)c2ccc(C)cc2)cc1	19	5.8*	1	6	-1	-11
COc1ccc(Cn2c(SCc3ccc(C)cc3)nc3ccsc3c2=O)cc1	7	-1	0	7	.	.
N#Cc1cccc(C(=O)N2CCC(O)(c3ccccn3)CC2)c1	5	0	0	0	.	.
Cc1cnc(-c2ccc(C)c([N+](=O)[O-])c2)c(C)c1	-7	0	0	-13	.	.
CC(C)c1ccc(N(C)S(=O)(=O)c2ccc3[nH]cc(C(=O)NCCN4CCOCC4)c(=O)c3c2)cc1	-18	5.1*	0	-1	-1	0
CCCOc1ccc2oc(=O)c3c(c2c1)CCCN3C(=O)CN1CCCC1	12	5.4*	0	11	0	5
COC(=O)C1=C(C(=O)OC)SC2(S1)C(C(=O)OC)=C(C(=O)OC)SC1=C2c2cc(C)c(C)cc2NC1(C)C	19	5.8*	-2	4	1	12
COc1ccc2c(c1OC)C(=O)NC(C)=C(C(=O)OC(C)(C)C)C2O (centres undefined)	-6	12*	0	8	0	-3
COc1ccc(Cl)cc1C(=O)NCCCN1CCN(c2ccccc2)CC1	6	3	0	-3	.	.
SMILES	MITF primary	GPR151 activ	FBW7 activator	TEAD-YAP inh	GPR151 conf act	GPR119 counter
C/C=C/c1ccc(OCCNC)c(OC)c1	42	-2	0	8	.	.
O=C(NCCCN1CCOCC1)c1cc(-c2cccs2)nc2ccccc12	-5	0	0	14	.	.
CN1CCC(N(C)Cc2cccc(Br)c2)CC1	35	0	0	-3	.	.
CC(=O)Nc1ccc(C(=O)CSc2nncn2C)cc1	1	9.6*	0	-1	0	6
COc1ccc(C(=O)COC(=O)c2ccc(Cl)cc2N)cc1	-4	0	0	-2	.	.
O=C(CCc1nnc(CCc2c[nH]c3ccccc23)o1)N1CCCCCCC1	0	6.6*	0	-4	0	0
Cc1ccc(-c2cc(C(F)(F)F)n3nc(C(=O)NN4CCOCC4)cc3n2)cc1C	13	5.3*	0	3	0	9
CCOCCn1c(=NC(=O)C2CC2)sc2cc(S(C)(=O)=O)ccc21	3	8.7*	0	1	1	7
COc1ccc(-c2nc(C)c(CCNC(=O)c3cccc(OC)c3)s2)cc1	1	1	0	-14	.	.
CC(=O)Nc1ccc(NC(=O)C(C)Oc2cccc(C)c2)cc1 (centres undefined)	12	0	0	1	.	.
COc1ccc(-n2nc3c(c2NC(=O)c2ccc(C)cc2)CS(=O)(=O)C3)cc1	-2	5.4*	0	6	1	4
CCCCCC(=O)/C=C/[C@@H]1[C@@H](C/C=C\CCCC(=O)O)[C@@H](O)C[C@H]1O	-2	5.5*	.	.	1	7
O=C(Cn1c(=O)[nH]c2ccccc2c1=O)N1CCN(c2cccc(C(F)(F)F)c2)CC1	7	2	0	10	.	.
CCOC(=O)CSc1ccc(C(=O)N(CC)CC)cc1[N+](=O)[O-]	-5	6.8*	0	-1	0	-7
CC(=O)c1cccc(-c2ccc(/C=C3\C(=O)NC(=O)C(C#N)=C3C)o2)c1	19	0	0	3	.	.
CCOc1ccccc1NC(=O)CCc1nnc2ccc(N3CCCC3)nn12	6	6.7*	0	7	0	1
Cc1c(C(=O)Nc2ccc3c(c2)OCO3)sc2ncn(CC(=O)N3CC(C)CC(C)C3)c(=O)c12 (centres undefined)	13	5.0*	0	6	0	1
O=C(OCc1ccccc1)c1ccc(OC(=O)c2cc3ccccc3oc2=O)cc1	-19	6.6*	0	11	0	-2
O=C(CSc1ccc(-c2ccc3c(c2)OCO3)nn1)NC1CCCC1	-14	0	0	4	.	.
CSc1ccc(CNc2ncc(-c3ccccc3)n2C)cc1	26	7.7*	0	-3	-1	-4
CC(=O)NCC1CCCN(c2nc3nonc3nc2N2CCSCC2)C1 (centres undefined)	0	5.5*	0	-5	1	4
Cc1ccccc1NC(=O)c1c(NC(=O)c2cccnc2)sc2c1CCCCC2	2	0	0	-9	.	.
CN(C)c1cccc(Nc2nccn3c(-c4ccc(C(=O)NC5CC5)cc4)cnc23)c1	20	2	0	4	.	.

Screens (PubChem BioAssay)
